In PubChem BioAssay (NCATS):
Inconclusive results are not listed. Active and inactive are the calls of the source. Calls follow the shape of the dose curve; as a rule, active = well fitted inhibition curve with a large enough effect; inconclusive = small, poorly fitted or top-dose-only effect; inactive = flat fitted curve, though single readings scatter. Where a SMILES comes first, the peptide text is derived from it. The star is where a group is joined. βNA = c1ccc2cc(N*)ccc2c1; Cbz = O=C(OCc1ccccc1)*

Tests used:
Assay in all cases: Cytotoxic Profiling of Annotated Libraries Using Quantitative High-Throughput Screening (AID 1296008); also: nearly all actives have a fitted effect of over 60% in size
Settings in all cases: Five cell lines viability, CellTiter-Glo ATP luminescence, 48-72 h; max response: hits give low values
[1] = system: CRL-7250
Method in brief: (§1)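 Cytotoxicity was measured as CellTiter-Glo ATP luminescence, read after 10 min at room temperature. Compound treatment of the cells lasted 48 or 72 hr at 37 degrees Celsius in a qHTS format.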

[2] = system: HEK293
Method in brief: as §1

[3] = system: HaCat
Method in brief: as §1

[4] = system: KB-3-1
Method in brief: as §1

[5] = system: NIH3T3
Method in brief: as §1
% is scaled to controls: 0 for no effect and ±100 for the full control effect; potency is read from the fitted curve at half-maximal effect.

COc1cc(O)c2c(c1Cl)CC(C)OC2=O (stereo not given)
inactive: outcome [1] | max response [2] -0.0766% | outcome [3] | max response [4] 3.15% | outcome [5]

CC1=CC23[C@H](C=C(C(=O)O)[C@@H]2COC(=O)[C@]3(O)CO)[C@@H]1C (stereo not given in full)
inactive: max response [1] -1.44% | max response [2] 2.57% | max response [3] -3.69% | max response [4] 5.88% | outcome [5]

CCCCCOC(=O)Nc1nc(=O)n(C2O[C@H](C)[C@@H](O)[C@H]2O)cc1F (stereo not given in full)
inactive: outcome [1] | max response [2] -11.1% | max response [3] -6.73% | outcome [4] | outcome [5]

C[C@@H]1O[C@@H](OC2C(O[C@H]3[C@H](O[C@H]4CC[C@@]5(C)C(CC[C@]6(C)C5CC=C5C7CC(C)(C)CC(O)[C@]7(C)CC[C@]56C)C4(C)C)O[C@H](C(=O)O)[C@@H](O)[C@@H]3O)OC(CO)C(O)C2O)[C@H](O)[C@H](O)[C@H]1O (stereo not given in full)
inactive: max response [1] 4.13% | max response [2] -5.35% | outcome [3] | max response [4] 3.37% | max response [5] 1.38%

CC(C)NC(=O)c1ccc(C#Cc2ccncc2)cn1
inactive: max response [1] -8.3% | max response [2] -19.1% | outcome [3] | outcome [4] | outcome [5]

C/C=C(/C)C(=O)OC1CC(C)(C)CC2C3=CCC4C5(C)CCC(OC6OC(C)C(OC7OC(C(=O)O)C(O)C(OC8OC(CO)C(O)C(O)C8OC8OC(CO)C(O)C(O)C8O)C7O)C(O)C6O)C(C)(C)C5CCC4(C)C3(C)C(OC(=O)/C=C/C=C/C=C/CCC)C(OC(C)=O)C12CO (stereo not given)
inactive: max response [1] 3.68% | max response [2] 2.77% | outcome [3] | outcome [4] | outcome [5]

CC1CCCCCCCc2cc(O)cc(O)c2C(=O)O1 (stereo not given)
inactive: outcome [1] | max response [2] 0.839% | outcome [3] | outcome [4] | max response [5] 0.752%

COc1cc(-c2ccc(O)cc2)c(OC)c(O)c1C1=CC(=O)OC1CC(=O)O (stereo not given)
inactive: max response [1] 2.67% | max response [2] 1.87% | outcome [3] | max response [4] -5.37% | outcome [5]

COc1cc(CC2COC(c3ccc(OC4OC(CO)C(O)C(O)C4O)c(OC)c3)C2CO)ccc1O (stereo not given)
inactive: outcome [1] | max response [2] 0.464% | outcome [3] | outcome [4] | outcome [5]

H-DPPDPDRFYGMM-NH2
inactive: outcome [1] | max response [2] -1.35% | max response [3] -3.96% | outcome [4] | outcome [5]

OC[C@H]1O[C@@H](O[C@H]2[C@H](O)[C@@H](CO)O[C@@H](OCc3ccccc3)[C@@H]2O[C@@H]2OC[C@](O)(CO)[C@H]2O)[C@H](O)[C@@H](O)[C@@H]1O
inactive: max response [1] -8.44% | max response [2] -1.87% | outcome [3] | max response [4] 7.58% | max response [5] 1.27%

CC(C)CC(NC(=O)OCc1ccccc1)C(=O)NC(CC(C)C)C(=O)NC(CCC(=O)O)C(=O)Nc1ccc2ccccc2c1 (stereo not drawn) (Cbz-Leu-Leu-Glu-βNA; configuration not given here)
inactive: max response [1] -12.3% | max response [2] -0.688% | outcome [3] | outcome [4] | outcome [5]

CC1(C)C2CCC1(C)C(OC(=O)C(O)(CC(=O)O)CC(=O)O)C2 (stereo not given)
inactive: outcome [1] | max response [2] -0.502% | outcome [3] | outcome [4] | max response [5] 3.45%

CCC1=C(C)C(=O)C(C)CC12C(=O)CCC2C(=O)O (stereo not given)
inactive: max response [1] -4.23% | max response [2] -5.13% | outcome [3] | max response [4] 0.468% | outcome [5]

CO[C@@H]1[C@]2(O)C(=O)N3/C=C\C(C)(C)c4[nH]c5ccccc5c4/C=C\3C(=O)N2[C@]23[C@H](CO)C(C)(C)N2c2ccccc2[C@]13O
inactive: max response [1] 1.93% | max response [2] 0.736% | max response [3] -14.4% | max response [4] 7.79% | outcome [5]

Cc1c(F)cc(C(=O)NC2CC2)cc1-c1ccc(C(=O)NCC(C)(C)C)cn1
inactive: outcome [1] | max response [2] -4.94% | outcome [3] | max response [4] 4.19% | max response [5] -1.86%

C/C(=C\CCC(C)C1CC(O)C2(C)C3CCC4C(C)(C)C(OC5OCC(O)C(O)C5O)CCC45CC35CC(O)C12C)C(=O)O (stereo not given)
inactive: max response [1] 3.53% | max response [2] 0.956% | max response [3] 3.75% | max response [4] 9.72% | outcome [5]

C=C1CC[C@@]2(OC1)O[C@H]1CC3[C@@H]4CC=C5C[C@H](O[C@H]6OC[C@@H](O)C(O)[C@@H]6O[C@@H]6O[C@@H](C)[C@H](O)[C@@H](O[C@@H]7O[C@H](CO)[C@@H](O)[C@H](O)[C@H]7O)[C@H]6O)C[C@@H](O)[C@]5(C)C4CC[C@]3(C)[C@H]1[C@@H]2C (stereo not given in full)
inactive: max response [1] 3.7% | max response [2] -14.3% | outcome [3] | max response [4] -1.49% | outcome [5]

Cc1cn2cc(CC(=O)N3CCC4(CC3)CN(Cc3ccc(-n5nccn5)cc3Cl)C4)nc2s1
inactive: max response [1] 2.68% | max response [3] 2.32% | max response [4] 0.0455% | outcome [5]
active: Potency [2] 16.4 µM

CC1(C)CCC2(C(=O)O)CCC3(C)C(=CCC4C5(C)CCC(O)C(C)(CO)C5C(O)CC43C)C2C1 (stereo not given)
inactive: max response [1] -7.98% | max response [2] 4.6% | outcome [3] | max response [4] 4.19% | outcome [5]

CC(C)C1(O)C=C2C(=O)CC3C(C)(C(=O)O)CCCC3(C)C2CC1 (stereo not given)
inactive: max response [1] 3.97% | max response [2] 0.541% | outcome [3] | max response [4] -0.238% | outcome [5]

C[C@@]1(O)[C@H](O)[C@@H](CO)O[C@H]1n1cnc2c(=O)[nH]c(N)nc21
inactive: max response [1] 0.111% | max response [2] 0.681% | max response [3] -4.96% | outcome [4] | outcome [5]

CC(C)=CCc1cc(O[C@@H]2O[C@H](CO[C@@H]3OC[C@](O)(CO)[C@H]3O)[C@@H](O)[C@H](O)[C@H]2O)ccc1O
inactive: max response [1] -4.68% | max response [2] 1.91% | outcome [3] | outcome [4] | outcome [5]

CN1CCN(c2nc(-c3ccc(C(=O)NC4(C(=O)NCC#N)CCCCC4)cc3)cs2)CC1
inactive: max response [1] 2.74% | max response [2] -8.37% | max response [3] 1.43% | max response [4] -9.9% | outcome [5]

C[C@]12CC/C(=N\OCC(=O)O)C=C1CC[C@@H]1[C@@H]2[C@@H](O)C[C@@]2(C)[C@H]1CC[C@]2(O)C(=O)CO
inactive: max response [1] -6.4% | outcome [2] | max response [3] 2.89% | outcome [4] | max response [5] -9.49%

COc1ccc(CCC(=O)c2c(O)cc(O[C@@H]3O[C@H](CO)[C@@H](O)[C@H](O)[C@H]3O[C@@H]3O[C@@H](C)[C@H](O)[C@@H](O)[C@H]3O)cc2O)cc1O
inactive: max response [1] -2.32% | max response [2] 0.838% | max response [3] 4.19% | outcome [4] | outcome [5]

C[C@@H]1O[C@@H](O[C@H]2[C@@H]3C=CO[C@@H](O[C@@H]4O[C@H](CO)[C@@H](O)[C@H](O)[C@H]4O)[C@@H]3[C@@]3(CO)O[C@@H]23)[C@H](O)[C@H](O)[C@H]1OC(=O)/C=C/c1ccc(O)cc1
inactive: max response [1] -9.97% | max response [2] 1.82% | outcome [3] | max response [4] -5.93% | max response [5] -3.44%

C[C@@H]1O[C@@H](O[C@H]2[C@H](O)[C@@H](O)[C@H](OC[C@H]3O[C@@H](OC(=O)[C@]45CCC(C)(C)C[C@H]4C4=CCC6[C@@]7(C)C[C@@H](O)[C@H](O)[C@@](C)(CO)C7[C@H](O)C[C@@]6(C)[C@]4(C)CC5)[C@H](O)[C@@H](O)[C@@H]3O)O[C@@H]2CO)[C@H](O)[C@H](O)[C@H]1O (stereo not given in full)
inactive: outcome [1] | max response [2] -10.1% | outcome [3] | outcome [4] | max response [5] -2.14%

Cc1cc(O[C@@H]2O[C@H](COC(=O)CC(=O)O)[C@@H](O)[C@H](O)[C@H]2O)c(C(C)C)cc1O
inactive: max response [1] 0.0068% | max response [2] -1.41% | max response [3] 0.109% | max response [4] -13.3% | outcome [5]

CC(=O)NC(Cc1ccccc1)C(=O)NC(C(=O)O)C(C)C (stereo not drawn) (Ac-Phe-Val-OH; configuration not given here)
inactive: max response [1] -0.555% | outcome [2] | max response [3] -2.09% | max response [4] 4.23% | max response [5] 4.03%

COc1ccc(NC(=O)c2ccc(-c3ccc(C(N)=O)cc3C)cc2)cc1N1CCN(C)CC1
inactive: max response [1] -5.67% | max response [2] -78.4% | outcome [3] | max response [4] 1.64% | max response [5] 4.28%

C=CC(C)(CC/C=C(\C)C(=O)OC[C@H]1O[C@@H](OC(C)(C=C)CC/C=C(\C)C(=O)O[C@H]2[C@H](O)[C@@H](O)[C@H](OC(C)(C=C)CC/C=C(\C)C(=O)O)O[C@@H]2CO)[C@H](O)[C@@H](O)[C@@H]1O)O[C@@H]1O[C@H](CO)[C@@H](O)[C@H](O)[C@H]1O (stereo not given in full)
inactive: max response [1] -2.1% | max response [2] -7.01% | outcome [3] | max response [4] 3.96% | max response [5] -1.72%

C=C1CC2C3(C)C(O)CC(=O)C(C)(C)C3C(O)C(OC(C)=O)C2(C)C2C(=O)OC(C)(C(=O)OC)C(=O)C12C (stereo not given)
inactive: outcome [1] | max response [2] -2.76% | outcome [3] | outcome [4] | max response [5] -16.8%

CC(=O)NC(Cc1c[nH]c2ccccc(=O)c12)C(=O)O (stereo not given)
inactive: max response [1] -6.01% | max response [2] 1.04% | outcome [3] | outcome [4] | max response [5] 1.4%

N#Cc1cc(-c2n[nH]c(-c3ccncc3)n2)ccn1
inactive: max response [1] -0.428% | max response [2] -15.1% | outcome [3] | max response [4] -1.34% | max response [5] 0.552%

O=C(/C=C/c1ccccc1)O[C@@H]1[C@@H](CO)O[C@@](CO)(O[C@H]2O[C@H](CO)[C@@H](O)[C@H](O)[C@H]2O)[C@H]1O
inactive: outcome [1] | max response [2] 0.967% | outcome [3] | max response [4] -2.31% | max response [5] 2.88%

CC1=C[C@H]2[C@@H](CC1=O)[C@H](C)C[C@H](O)[C@H]2C(C)C
inactive: max response [1] -22.7% | max response [2] -24.5% | outcome [3] | max response [4] -6.12% | max response [5] -7.42%
